Reference: PubChem BioAssay (EPA / NIEHS)
Several values for one entry are separate records, joined by “and”; a condition that tells them apart may be missing. Equal entries are not always repeated. Activity calls are given as the source filed them. How the source made its calls: active means hit-call score of the fitted dose curve at least 0.9, where 1 is the maximum; inactive means score below 0.9.

Read-out: C-C motif chemokine 2 (Homo sapiens) (UniProt P13500)
Test: BSK_KF3CT_MCP1: BioMAP Diversity Plus: KF3CT Assay for Monocyte Chemoattractant Protein 1 (MCP1/CCL2) Biomarker Activity (AID 2283073)
Conditions: primary human keratinocytes with fibroblasts; actives raise or lower the signal
Method: BSK_KF3CT is a cell-based, multiplexed-readout assay that uses keratinocytes and foreskin fibroblasts, a human skin primary cell co-culture, with measurements taken at 24 hours after chemical dosing in a 96-well plate.BSK_KF3CT_MCP1 is an assay component measured in the BSK_KF3CT assay. It measures MCP-1 antibody related to regulation of gene expression using ELISA technology.Data from the assay component BSK_KF3CT_MCP1 was analyzed into 1 assay endpoint. This assay endpoint, BSK_KF3CT_MCP1, was analyzed with bidirectional fitting relative to DMSO as the negative control and baseline of activity. Using a type of binding reporter, gain or loss-of-signal activity can be used to understand changes in the signaling as they relate to the gene CCL2. Furthermore, this assay endpoint can be referred to as a primary readout, because this assay has produced multiple assay endpoints where this one serves a signaling function. To generalize the intended target to other relatable targets, this assay endpoint is annotated to the cytokine intended target family, where the subfamily is chemotactic factor.
The levels of cell surface (or secreted, indicated by the prefix "s") biomarker endpoints were measured by ELISA. Overt cytotoxicity to cells in confluent adherent cultures (all systems other than the BT system) was assessed by measuring total protein levels using sulforhodamine B (SRB) staining in parallel cultures at the time of biomarker measurements, indicated as SRB endpoints. For proliferation assays for adherent cell types, individual cell types are cultured at sub-confluence and relative cell numbers quantified by SRB staining at time points optimized for each system (48 h: 3C and CASM3C systems; 72 h: BT and HDF3CGF systems; 96 h: SAg system). SRB was performed by staining cells with 0.1% SRB after fixation with 10% TCA and reading wells at 560 nm.Viability and proliferation of PBMC (T cells) was quantified by Alamar Blue reduction for the SAg and BT systems. For PBMC viability (referred to as PBMC Cytotoxicity within the assay endpoint names), cells were plated (75,000/well in a 96-well plate) and then chemical samples added for 1 h before addition of activators, SEB and TSST-1 (20 ng/mL final concentration each). Cells were incubated for 90 h. Then, Alamar Blue (20 uL/well) (Invitrogen, Cat DAL1100) was added for 6 h, and the plates were read with a fluorescence microplate reader at 546/580 nm (excitation/emission). For PBMC proliferation, cells were plated and activated as above but incubated for only 16 h prior to addition of Alamar Blue. Plates were read after 6 h.

Row | SMILES | outcome | AC50
1 | CC1=NN(c2ccccc2)C(=O)C1 | inactive | –
2 | Oc1cc2ccccc2cc1O | inactive | –
3 | CN(CCO)S(=O)(=O)C(F)(F)C(F)(F)C(F)(F)C(F)(F)C(F)(F)C(F)(F)C(F)(F)C(F)(F)F | inactive | –
4 | C=CC(C)(CCC=C(C)C)OC(C)=O (stereo not given) | inactive | –
5 | O=C(CCCN1CCC(O)(c2ccc(Cl)cc2)CC1)c1ccc(F)cc1 | inactive | –
6 | O=C1OC2(c3ccccc31)c1cc(I)c(O)c(I)c1Oc1c2cc(I)c(O)c1I | – | 3.51 µM (active)
7 | Cc1ccc(N=Nc2c(O)ccc3ccccc23)c(C)c1 | inactive | –
8 | CCCCC(CC)C(=O)O (stereo not given) | inactive | –
9 | CC(C)(C)c1ccc(O)c(O)c1 | inactive | –
10 | CN(C)CCOC(c1ccccc1)c1ccccc1 | inactive | –
11 | OCCN1CN(CCO)CN(CCO)C1 | inactive | –
12 | CCCCCc1ccc(O)cc1 | – | 9.12 µM (active)
13 | C=COC(=O)C(C)(C)CCCCCC | – | 25.9 µM (active)
14 | Cc1ccc(C(=O)c2ccccc2)cc1 | inactive | –
15 | C=CC(=C)CC/C=C(\C)CCC=C(C)C | inactive | –
16 | O=P(O)(O)CCC(F)(F)C(F)(F)C(F)(F)C(F)(F)C(F)(F)C(F)(F)F | inactive | –
17 | NC(=NCCCCCCN=C(N)/N=C(\N)Nc1ccc(Cl)cc1)/N=C(\N)Nc1ccc(Cl)cc1 | – | 6.01 µM (active)
18 | CCCCCCCCCCCCOS(=O)(=O)O | – | 20 µM (active)
19 | OCC(F)(F)C(F)(F)C(F)(F)C(F)(F)C(F)(F)C(F)(F)C(F)(F)C(F)(F)C(F)(F)C(F)(F)C(F)(F)F | inactive | –
20 | C[C@]12CC[C@@H]3c4ccc(O)cc4CC[C@H]3[C@@H]1C[C@@H](O)[C@@H]2O | inactive | –

Row | SMILES | outcome | AC50
21 | OCC(CO)(CBr)CBr | inactive | –
22 | Oc1c(Cl)cc(Cl)cc1Sc1cc(Cl)cc(Cl)c1O | – | 2.23 µM (active) and 2.57 µM (active)
23 | CCCCCCCCCCCC | – | 6.76 µM (active) and 8.48 µM (active)
24 | COc1cc(OC)nc(NC(=O)NS(=O)(=O)Nc2ccccc2C(=O)N(C)C)n1 | inactive | –
25 | CCCCC(CC)C(=O)OCCOCCOCCOCCOC(=O)C(CC)CCCC (stereo not given) | inactive | –
26 | CCCCC=O | inactive | –
27 | CC(=O)Nc1ccc(O)cc1 | inactive | –
28 | O=C(NO)c1ccccc1 | inactive | –
29 | CC[N+](CC)(CC)Cc1ccccc1 | inactive | –
30 | O=P(O)(O)CCC(F)(F)C(F)(F)C(F)(F)C(F)(F)C(F)(F)C(F)(F)C(F)(F)C(F)(F)F | inactive | –
31 | CCCCCCCCCCCCCCC | inactive | –
32 | CN(Cc1cnc2nc(N)nc(N)c2n1)c1ccc(C(=O)N[C@@H](CCC(=O)O)C(=O)O)cc1 | inactive | –
33 | O=C1NS(=O)(=O)c2ccccc21 | inactive | –
34 | COc1cccc(O)c1 | inactive | –
35 | Clc1ccc(Nc2nnc(Cc3ccncc3)c3ccccc23)cc1 | inactive | –
36 | O=C(CC(=O)C(F)(F)C(F)(F)C(F)(F)F)c1cccs1 | inactive | –
37 | CCOC(=O)CN[C@@H](C(=O)N1CC[C@H]1C(=O)NCc1ccc(/C(N)=N/O)cc1)C1CCCCC1 | inactive | –
38 | CS(=O)(=O)c1ccc([C@@H](CC2CCCC2)C(=O)Nc2cnccn2)cc1Cl | inactive | –
39 | O=C(O)CCC(F)(F)C(F)(F)C(F)(F)C(F)(F)C(F)(F)C(F)(F)F | inactive | –
40 | COC1=CC(=O)C[C@@H](C)[C@]12Oc1c(Cl)c(OC)cc(OC)c1C2=O | – | 0.119 µM (active)
